Assay [1] can be described thus: BSK_hDFCGF_SRB: Viability Assessment in the BioMAP Diversity Plus: hDFCGF Assay (AID 2283061).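 Note: cells exposed to compound for 24 h before the read.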 The note with it: primary human foreskin fibroblasts. An outline of the steps: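 Readout is SRB absorbance at 560 nm, reflecting total protein in parallel cultures of human foreskin fibroblasts harvested 24 h after chemical dosing. Activity was fitted bidirectionally relative to DMSO.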

Read-out in assay [2]: TIMP metallopeptidase inhibitor 1 (TIMP1), TIMP1 (gene 7076)
As to the kind of experiment: BSK_hDFCGF_TIMP1: BioMAP Diversity Plus: hDFCGF Assay for TIMP metallopeptidase inhibitor 1 (TIMP1) Biomarker Activity (AID 2283062). The conditions noted are these: primary human foreskin fibroblasts; actives raise or lower the signal. In outline: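 Human skin fibroblasts (primary), hDFCGF system; compound exposure 24 h; TIMP-1 by ELISA; bidirectional fit vs DMSO negative control; overt cytotoxicity by SRB in parallel wells.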

Read-out in assay [3]: Monokine induced gamma interferon (MIG), CXCL9 (gene 4283)
Description: BSK_hDFCGF_MIG: BioMAP Diversity Plus: hDFCGF Assay for Monokine induced gamma interferon (MIG) Biomarker Activity (AID 2283063). The note with it: primary human foreskin fibroblasts; actives raise or lower the signal. An outline of the steps:
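Chemicals were added to primary human foreskin fibroblast cultures, which were sampled 24 h later. MIG levels were then quantified by ELISA and responses fitted in both directions relative to DMSO.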

Read-out in assay [4]: Matrix Metallopeptidase 1 (MMP1), MMP1 (gene 4312)
As to the kind of experiment: BSK_hDFCGF_MMP1: BioMAP Diversity Plus: hDFCGF Assay for Matrix Metallopeptidase 1 (MMP1) Biomarker Activity (AID 2283064). The note with it: primary human foreskin fibroblasts; actives raise or lower the signal. In outline:
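hDFCGF primary fibroblasts (human foreskin); chemical added; 24 h; MMP1 by ELISA; bidirectional fit vs DMSO.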

Read-out in assay [5]: Plasminogen activator inhibitor-1 (PAI1), SERPINE1 (gene 5054)
Description: BSK_hDFCGF_PAI1: BioMAP Diversity Plus: hDFCGF Assay for Plasminogen activator inhibitor-1 (PAI1) Biomarker Activity (AID 2283066). The note with it: primary human foreskin fibroblasts; actives raise or lower the signal. In outline:
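Human foreskin fibroblasts in the hDFCGF system were dosed with compound for 24 h; PAI-1 was quantified by ELISA. Bidirectional curve fitting used DMSO as negative control and baseline.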

Read-out in assay [6]: Intercellular Adhesion Molecule 1 (ICAM1), ICAM1 (gene 3383)
Description: BSK_KF3CT_ICAM1: BioMAP Diversity Plus: KF3CT Assay for Intercellular Adhesion Molecule 1 (ICAM1) Biomarker Activity (AID 2283067). The conditions noted are these: primary human keratinocytes with fibroblasts; actives raise or lower the signal. An outline of the steps: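 ICAM-1 levels are measured by ELISA 24 h after dosing a primary human co-culture of keratinocytes and foreskin fibroblasts. Activity in either direction is fitted relative to DMSO vehicle.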

Read-out in assay [7]: Interferon-gamma inducible Protein 10 (IP10), CXCL10 (gene 3627)
As to the kind of experiment: BSK_KF3CT_IP10: BioMAP Diversity Plus: KF3CT Assay for Interferon-gamma inducible Protein 10 (IP10) Biomarker Activity (AID 2283068). The note with it: primary human keratinocytes with fibroblasts; actives raise or lower the signal. In outline:
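In a primary skin co-culture of keratinocytes and fibroblasts, IP-10 is quantified by ELISA at 24 h after dosing. SRB staining of parallel wells monitors overt toxicity. Curves are fitted both directions against DMSO.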

A short description of assay [8]: BSK_KF3CT_SRB: Viability Assessment in the BioMAP Diversity Plus: KF3CT Assay (AID 2283069).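 Note: total protein by sulforhodamine B staining as a cytotoxicity measure; read 24 h after compound addition; fitted for both signal gain and loss against DMSO baseline.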 The note with it: primary human keratinocytes with fibroblasts. An outline of the steps:
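Keratinocytes co-cultured with foreskin fibroblasts (human primary); chemical added, 24 h; fix 10% TCA, stain 0.1% SRB, A560. Bidirectional fit vs DMSO.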

Read-out in assay [9]: Interleukin-1 alpha (IL1a), IL1A (gene 3552)
Description: BSK_KF3CT_IL1a: BioMAP Diversity Plus: KF3CT Assay for Interleukin-1 alpha (IL1a) Biomarker Activity (AID 2283070). The conditions noted are these: primary human keratinocytes with fibroblasts; actives raise or lower the signal. In outline:
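Chemicals were dosed onto co-cultured human keratinocytes and foreskin fibroblasts, IL-1a was quantified by ELISA at 24 h, and activity was fitted in both directions relative to DMSO controls.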

Read-out in assay [10]: TIMP metallopeptidase inhibitor 2 (TIMP2), TIMP2 (gene 7077)
Description: BSK_KF3CT_TIMP2: BioMAP Diversity Plus: KF3CT Assay for TIMP metallopeptidase inhibitor 2 (TIMP2) Biomarker Activity (AID 2283071). The conditions noted are these: primary human keratinocytes with fibroblasts; actives raise or lower the signal. In outline:
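Human primary keratinocyte/foreskin fibroblast co-culture dosed with chemical and sampled at 24 h. TIMP-2 levels quantified by ELISA; bidirectional fitting against DMSO negative control as baseline.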

Read-out in assay [11]: C-C motif chemokine 2 (Homo sapiens) (UniProt P13500)
As to the kind of experiment: BSK_KF3CT_MCP1: BioMAP Diversity Plus: KF3CT Assay for Monocyte Chemoattractant Protein 1 (MCP1/CCL2) Biomarker Activity (AID 2283073). The conditions noted are these: primary human keratinocytes with fibroblasts; actives raise or lower the signal. In outline: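 ELISA readout of MCP-1 after 24 h chemical dosing of a human skin primary co-culture of keratinocytes and foreskin fibroblasts. Activity was fitted in both directions against DMSO.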

Read-out in assay [12]: Matrix Metallopeptidase 9 (MMP9), MMP9 (gene 4318)
Description: BSK_KF3CT_MMP9: BioMAP Diversity Plus: KF3CT Assay for Matrix Metallopeptidase 9 (MMP9) Biomarker Activity (AID 2283074).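 For AC50: MMP9 protein level quantified by ELISA in the co-culture.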 The conditions noted are these: primary human keratinocytes with fibroblasts; actives raise or lower the signal. An outline of the steps: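 Human keratinocyte/foreskin fibroblast co-culture; compound added; 24 h; MMP-9 by ELISA; bidirectional fit vs DMSO baseline.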

Read-out in assay [13]: urokinase plasminogen activator (uPA), PLAU (gene 5328)
As to the kind of experiment: BSK_KF3CT_uPA: BioMAP Diversity Plus: KF3CT Assay for urokinase plasminogen activator (uPA) Biomarker Activity (AID 2283075). The conditions noted are these: primary human keratinocytes with fibroblasts; actives raise or lower the signal. An outline of the steps: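 ELISA readout of uPA, analyzed for signal gain or loss relative to DMSO, from a human primary keratinocyte–foreskin fibroblast co-culture measured 24 h after chemical treatment.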

Read-out in a further assay: CD40, CD40 (gene 958)
As to the kind of experiment: BSK_LPS_CD40: BioMAP Diversity Plus: LPS Assay for CD40 Biomarker Activity (AID 2283076). The note with it: primary human HUVEC with PBMC; actives raise or lower the signal. In outline:
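Cells were dosed, incubated 24 h, then assayed for CD40 by ELISA. Gain or loss of signal was analysed relative to DMSO controls. The culture paired human umbilical vein endothelium with peripheral blood mononuclear cells.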

Read-out in assay [14]: E-selectin (Homo sapiens) (UniProt P16581)
As to the kind of experiment: BSK_LPS_Eselectin: BioMAP Diversity Plus: LPS Assay for Eselectin Biomarker Activity (AID 2283077). The conditions noted are these: primary human HUVEC with PBMC; actives raise or lower the signal. In outline:
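Primary human vascular co-culture (endothelium plus PBMC) was dosed with chemical, then E-selectin quantified by ELISA at 24 h. Endpoint values derive from bidirectional curve fitting relative to DMSO.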

Read-out in assay [15]: Interleukin-8 (IL8), CXCL8 (gene 3576)
As to the kind of experiment: BSK_LPS_IL8: BioMAP Diversity Plus: LPS Assay for Interleukin-8 (IL8) Biomarker Activity (AID 2283078). The conditions noted are these: primary human HUVEC with PBMC; actives raise or lower the signal. In outline: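 Readout is IL-8 by ELISA, taken 24 h after compounds were added to LPS-stimulated endothelial/PBMC co-cultures. Both increases and decreases relative to DMSO control were scored through bidirectional fitting.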

Read-out in assay [16]: Interleukin-1 alpha (IL1a), IL1A (gene 3552)
As to the kind of experiment: BSK_LPS_IL1a: BioMAP Diversity Plus: LPS Assay for Interleukin-1 alpha (IL1a) Biomarker Activity (AID 2283080). The conditions noted are these: primary human HUVEC with PBMC; actives raise or lower the signal. In outline:
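ELISA read-out of IL-1 alpha from a human primary vascular co-culture (endothelium plus PBMC) under LPS, sampled 24 hours post-dosing. Activity was fitted in both directions relative to DMSO controls.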

Read-out in assay [17]: Transforming growth factor beta 1 (TGFb1), TGFB1 (gene 7040)
Description: BSK_KF3CT_TGFb1: BioMAP Diversity Plus: KF3CT Assay for Transforming growth factor beta 1 (TGFb1) Biomarker Activity (AID 2283072). The conditions noted are these: primary human keratinocytes with fibroblasts; actives raise or lower the signal. An outline of the steps:
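Human keratinocyte plus foreskin fibroblast primary co-culture, dosed with chemical for 24 h. TGF-b1 quantified by ELISA. Activity fitted bidirectionally against DMSO negative control as baseline.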

Assay [18] in a line: BSK_LPS_SRB: Viability Assessment in the BioMAP Diversity Plus: LPS Assay (AID 2283079).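 Note: total protein by sulforhodamine B absorbance as a cytotoxicity measure; measured one day after compound addition; fitted in both directions against DMSO so loss or gain of signal counts.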 The note with it: primary human HUVEC with PBMC. In outline: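 Readout is SRB absorbance at 560 nm (0.1% stain, TCA-fixed parallel cultures) as a total-protein cytotoxicity measure. Cells: primary human umbilical vein endothelium plus peripheral blood mononuclear cells, 24 h after chemical exposure; DMSO served as baseline.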

SMILES strings stand for the structures. Active and inactive are the calls of the source. Rule for the calls: active = hit-call score of the fitted dose curve at least 0.9, where 1 is the maximum; inactive = score below 0.9.

Broadly, the AC50 is the concentration at which the activity in the assay is half-maximal.

Sequence of E-selectin (Homo sapiens) (P16581 whole entry, looked up): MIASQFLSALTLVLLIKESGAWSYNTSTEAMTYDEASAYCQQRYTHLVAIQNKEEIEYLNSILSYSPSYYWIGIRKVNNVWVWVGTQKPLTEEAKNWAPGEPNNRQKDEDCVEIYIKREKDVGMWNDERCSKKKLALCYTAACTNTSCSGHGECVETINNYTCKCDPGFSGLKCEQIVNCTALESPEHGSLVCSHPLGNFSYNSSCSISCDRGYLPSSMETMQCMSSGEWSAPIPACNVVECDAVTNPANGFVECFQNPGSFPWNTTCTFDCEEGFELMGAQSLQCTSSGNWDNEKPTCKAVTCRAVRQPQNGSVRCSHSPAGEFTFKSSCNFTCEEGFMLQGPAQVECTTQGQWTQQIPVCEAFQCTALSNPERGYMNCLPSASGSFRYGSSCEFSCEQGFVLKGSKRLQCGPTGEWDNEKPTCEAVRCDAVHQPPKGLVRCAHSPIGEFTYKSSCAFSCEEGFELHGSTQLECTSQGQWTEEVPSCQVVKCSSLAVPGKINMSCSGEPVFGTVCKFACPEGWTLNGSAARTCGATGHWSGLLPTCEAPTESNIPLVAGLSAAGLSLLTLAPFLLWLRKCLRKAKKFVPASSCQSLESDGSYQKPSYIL

For `CCC(=O)O[C@H]1CC[C@H]2[C@@H]3CCC4=CC(=O)CC[C@]4(C)[C@H]3CC[C@]12C`, the half-maximal activity concentration (AC50) is 36.1 µM (active) in assay [1]; 33.8 µM (active) in [2]; 36.9 µM (active) in assay [3]; 35.9 µM (active) in assay [4]; 39.1 µM (active) in assay [5]; 37.5 µM (active) in assay [6]. Further, the AC50 in assay [7] is 32.1 µM (active); in assay [8] it was 36.3 µM (active); in assay [9], 32.7 µM (active); in assay [10], 30.7 µM (active); in [12], 32.4 µM (active); in assay [13], 32.5 µM (active). For the same molecule, the AC50 was 28 µM (active) in the assay with CD40, CD40 (gene 958); 29.4 µM (active) in [14]; 26.5 µM (active) in assay [15]; 31.9 µM (active) in assay [16]. Moreover, the outcome in [11] was inactive.

`Cc1cccc(C)c1N`: the result in assay [1], in assay [2], in [3], in assay [4], in [5] and in [6] was inactive. The result in [7], in assay [8], in [9], in assay [10], in assay [17] and in assay [11] was inactive. The outcome in assay [12] is “inactive”; in assay [13] it was “inactive”; with CD40, CD40 (gene 958) it was “inactive”; in assay [14] it was “inactive”; in [15], “inactive”; in assay [18] it was “inactive”. Moreover, the outcome in assay [16] was inactive.

As to `Cc1cc(O)ccc1Cl`, the outcome in [1], in assay [2], in assay [3], in assay [4], in assay [5] and in assay [6] was inactive. The result in assay [7], in [8], in [9], in assay [10], in assay [17] and in [12] was inactive. Besides, the outcome in [13] is “inactive”; in the assay with CD40, CD40 (gene 958) it was “inactive”; in assay [14], “inactive”; in assay [15] it was “inactive”; in [18], “inactive”; in [16], “inactive”.

In the case of `CCCN(CCC)N=O`, the result in assay [1], in assay [2], in [3], in assay [4], in assay [5] and in assay [6] was inactive. Besides, the result in assay [7], in assay [8], in assay [9], in [10], in [17] and in assay [11] was inactive. Besides, the outcome was “inactive” in assay [12]; “inactive” in assay [13]; “inactive” in the assay with CD40, CD40 (gene 958); “inactive” in [14]; “inactive” in assay [15]; “inactive” in assay [18]. Also, in assay [16], the outcome was inactive.

These data come from PubChem BioAssay (EPA / NIEHS).
